GALC G270D up – galactocerebrosidase G270D activity enhancement, cell-based | P54803 | 145M-Twi-hGALC-G270D cells (Twitcher mouse brain line with human GALC G270D), HMU-beta-Gal fluorescence, 48 h | Potency, µM (highest dose often 57.5 µM), usual class: activators | hit rate 0.1% among 45,000; also: nearly all actives have a fitted effect of over 65% in size
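Fluorogenic HMU-b-Gal hydrolysis (0.1 mM final, pH 5.2 citrate-phosphate with 1 mg/mL sodium taurocholate; carbonate stop buffer) measures mutant GALC activity after compound treatment of live 145M-Twi Twitcher brain cells stably carrying human GALC-G270D, with wild-type GALC line alongside; activation sought.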
PMP22 txn – modulators of PMP22 gene transcription in S16 Schwann cells. hit rate 2% among 43,000. AID 1508649. S16 Pmp22-F2sN Schwann cells, FLuc/NLuc coincidence luminescence, 24 h. Potency, µM (titrated, usually from 57.5 µM), actives largely listed as inhibitors; active = clear falling dose curves in both reporters; inconclusive = both reporters move, but less clearly or upward; inactive = either reporter flat; the % is the NLuc reporter signal
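Schwann cells carrying the coincidence reporter were exposed to library compounds for 24 h at 37C, then lysed and read for FLuc and, after quenching, NLuc luminescence on a CCD imager.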
S16 viability – cytotoxicity in S16 Pmp22-F2sN Schwann cells | S16 Pmp22-F2sN Schwann cells viability, CellTiter-Glo, 24 h | Potency, µM (titrated, usually from 57.5 µM), most hits filed as cytotoxic | hit rate 0.48% among 43,000; also: nearly all actives have a fitted effect of over 65% in size
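Viability was measured by CellTiter-Glo luminescence (15 min, room temperature). This followed 24 h at 37 °C of compound exposure (23 nL pin transfer) in S16 Pmp22-F2sN Schwann cells, 500-1,000 per well.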
pS6 MEF inh – reduces mTORC1 signaling in Tsc2 and p53 null MEF cells. Tsc2-/- p53-/- MEF, phospho-rpS6 immunofluorescence/PI, 24 h. Potency, µM (highest dose often 38.3 µM), usual class: inhibitors. hit rate 0.78% among 44,000; also: nearly all actives have a fitted effect of over 50% in size
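Readout is phospho-S6 Alexa 488 signal normalized to PI per well, reported as % active cells with thresholds set from rapamycin (7.5 nM) and DMSO controls. Cells: Tsc2-/-, p53-/- MEFs, 24 hrs compound at 37 C; PI cell number serves as viability.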
OvCa metastasis – blocks SKOV3ip1 adhesion and invasion in omental model; SKOV3ip1-GFP adhesion/invasion on 3D omental model, fluorescence; Potency, µM (top dose mostly 45.8 µM), usual class: inhibitors; hit rate 0.1% among 46,000; AID 1963576; also: nearly all actives have a fitted effect of over 65% in size
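qHTS, 4-pt dose (0.36-46 umol/L); SKOV3ip1-GFP, 1,200 cells/well, no FBS; primary omental fibroblast/mesothelial co-culture 48 h pre-grown; 2 h RT + 16 h 37 C; PBS wash, 4% PFA; GFP count 488/509 nm.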
NLuc saturating – inhibits NanoLuc at saturating substrate, PMP22 counter-screen; Potency, µM (titrated, usually from 57.5 µM), usual class: inhibitors; Secreted NLuc enzyme (filtered S16 cell medium), Nano-Glo luminescence; AID 1508638; shares compounds with PMP22 txn; hit rate 4% among 690
NLuc Km counter – inhibits NanoLuc under Km conditions, PMP22 counter-screen; shares compounds with PMP22 txn; secreted NLuc enzyme, coelenterazine luminescence, Km conditions; Potency, µM (highest dose often 57.5 µM), hits mostly inhibitors; hit rate 5% among 690
FLuc ctr PMP22 – firefly luciferase enzyme inhibition artifact for PMP22 screen; Potency, µM (top dose mostly 57.5 µM), actives largely listed as inhibitors; 690 tested, under 10 active; shares compounds with PMP22 txn; AID 1508640; purified P. pyralis FLuc, luminescence, 10 min
Target sequence (P08659 whole entry, looked up): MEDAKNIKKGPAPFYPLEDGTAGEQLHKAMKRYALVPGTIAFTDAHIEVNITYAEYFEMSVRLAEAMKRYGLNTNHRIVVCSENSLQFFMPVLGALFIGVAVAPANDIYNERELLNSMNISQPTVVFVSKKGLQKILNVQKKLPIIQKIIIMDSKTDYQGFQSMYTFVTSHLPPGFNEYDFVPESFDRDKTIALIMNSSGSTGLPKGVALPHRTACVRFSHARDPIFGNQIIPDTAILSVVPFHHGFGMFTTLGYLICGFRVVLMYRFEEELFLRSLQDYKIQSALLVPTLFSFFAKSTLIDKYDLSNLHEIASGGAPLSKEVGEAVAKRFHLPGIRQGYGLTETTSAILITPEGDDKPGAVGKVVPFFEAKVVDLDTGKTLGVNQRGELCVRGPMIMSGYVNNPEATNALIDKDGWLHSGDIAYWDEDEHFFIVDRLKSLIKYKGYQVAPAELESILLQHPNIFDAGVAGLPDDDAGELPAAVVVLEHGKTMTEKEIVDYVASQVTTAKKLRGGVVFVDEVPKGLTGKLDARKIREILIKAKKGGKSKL
S16 F2sN tox cnf – confirmation of cytotoxicity in S16 Pmp22-F2sN Schwann cells (luciferase reporters placed in the Pmp22 gene); shares compounds with PMP22 txn; S16 Schwann cells viability, CellTiter-Glo ATP luminescence, 24 h; Potency, µM (highest dose often 57.5 µM), usual class: cytotoxic; hit rate 7% among 690
PMP22 txn cnf – confirmation of modulators of PMP22 gene transcription in S16 cells | Potency, µM (top dose mostly 57.5 µM), most hits filed as inhibitors | shares compounds with PMP22 txn | S16 Schwann cells Pmp22-F2sN, dual luciferase, 24 h | hit rate 22% among 690; active = clear falling dose curves in both reporters; inconclusive = both reporters move, but less clearly or upward; inactive = either reporter flat; the % is the FLuc reporter signal
PMP22 prot conf – rat PMP22 protein level modulation, confirmatory; 95 tested, under 10 active; S16 Schwann cells Pmp22-HiBiT, luminescence, 48 h; shares compounds with PMP22 txn; AID 1508647; Potency, µM (series often up to 27.9 µM), hits mostly inhibitors
Large screens that a line does not name were inactive (follow-up assays come after a bar, where shown). Sampled rows, rich in hits. Any-hit rate of the full collection: about 2.6%. Unless noted, calls follow the shape of the dose curve; as a rule, active = well fitted curve in the direction sought with a large enough effect; inconclusive = small, poorly fitted or top-dose-only effect, or another doubt; inactive = no such curve, though single readings can be large; an effect the other way counts as inactive or inconclusive.

C=C(C)[C@@H]1CC[C@]2(C)CC[C@]3(C)[C@H](CC[C@@H]4[C@@]5(C)CC[C@H](O)C(C)(C)[C@H]5CC[C@]43C)[C@@H]12	none (no result: GALC G270D up, PMP22 txn, S16 viability, pS6 MEF inh)
CCCSc1ncc(Cl)c(C(=O)Nc2sc3c(c2C(=O)NCC)CCCC3)n1	PMP22 txn 5.1µM | NLuc saturating inactive | NLuc Km counter inactive | FLuc ctr PMP22 inactive | S16 F2sN tox cnf inactive | PMP22 txn cnf inconclusive
CCc1nnc(NC(=O)c2nc(S(C)(=O)=O)ncc2Cl)s1	PMP22 txn 9.5µM, S16 viability inconclusive, pS6 MEF inh inconclusive | NLuc saturating inconclusive | NLuc Km counter inconclusive | FLuc ctr PMP22 inactive | S16 F2sN tox cnf inconclusive | PMP22 txn cnf 14µM | PMP22 prot conf inconclusive
Cc1c2cnn(CC(=O)O)c(=O)c2c(C)n1Cc1cccc(Cl)c1	none
Cc1ccc(Nc2cc(C)nc(-n3nc(C)cc3C)n2)cc1	PMP22 txn inconclusive, S16 viability inconclusive
COc1ccc(-c2onc(C)c2C)cc1S(=O)(=O)NCc1ccc(C)o1	PMP22 txn 8.9µM | NLuc saturating inactive | NLuc Km counter inactive | FLuc ctr PMP22 inactive | S16 F2sN tox cnf inactive | PMP22 txn cnf inconclusive
CCCCCNC(=O)N1CCC(CN(Cc2ccc(Cl)cc2)Cc2ccc([N+](=O)[O-])s2)C1 (centres undefined)	none (no result: GALC G270D up, PMP22 txn, S16 viability, pS6 MEF inh)
CCSc1ncc(Cl)c(C(=O)Nc2ccc(S(=O)(=O)N(C)c3ccccc3)cc2)n1	PMP22 txn inconclusive
CCOC(=O)c1c(C)[nH]c(CCC(=O)NCCCN2CCN(c3cc(Cl)ccc3C)CC2)c1C	PMP22 txn 15µM, S16 viability inconclusive, pS6 MEF inh inconclusive, OvCa metastasis inconclusive | NLuc saturating inactive | NLuc Km counter inactive | FLuc ctr PMP22 inactive | S16 F2sN tox cnf inconclusive | PMP22 txn cnf inconclusive
N[C@@H](CC(=O)N1CCn2c(nnc2C(F)(F)F)C1)Cc1cc(F)c(F)cc1F	none (no result: GALC G270D up, PMP22 txn, S16 viability, pS6 MEF inh)
O=S(=O)(NCc1ccc(F)cc1)c1ccc(N2CCCCS2(=O)=O)cc1	PMP22 txn 12µM, S16 viability inconclusive | NLuc saturating inactive | NLuc Km counter inactive | FLuc ctr PMP22 inactive | S16 F2sN tox cnf inactive | PMP22 txn cnf inactive
COc1ccc(-c2onc(C)c2C)cc1S(=O)(=O)Nc1cc(Cl)ccc1C	PMP22 txn inconclusive | NLuc saturating inconclusive | NLuc Km counter inconclusive | FLuc ctr PMP22 inactive | S16 F2sN tox cnf inactive | PMP22 txn cnf inconclusive
CCOc1ccc(CN2C(=O)C(=O)c3cccc(C)c32)cc1OC	PMP22 txn 11µM | NLuc saturating inconclusive | NLuc Km counter inconclusive | FLuc ctr PMP22 inactive | S16 F2sN tox cnf inactive | PMP22 txn cnf inconclusive
COc1cccc(CNC(=O)c2cc3c(=O)n(C)c4ccccc4c3n2C)c1	PMP22 txn 13µM | NLuc saturating inactive | NLuc Km counter inactive | FLuc ctr PMP22 inactive | S16 F2sN tox cnf inactive | PMP22 txn cnf inconclusive
Cc1[nH]c(C=C2C(=O)Nc3ccccc32)c(C)c1CCC(=O)O	none (no result: GALC G270D up, PMP22 txn, S16 viability, pS6 MEF inh)

Assay outcomes from PubChem BioAssay.
